Data published in PubChem BioAssay.
The source made the active and inactive calls. No rule for the calls is given here.

These molecules were tested against Pantothenate synthetase (Mycobacterium tuberculosis (strain ATCC 25618 / H37Rv)) (UniProt P9WIL5) (assay: Recombinant Mtb pantothenate synthetase (PanC) inhibitors, coupled enzyme, confirmatory (AID 375;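 also: 0% = full reaction with vehicle and 100% = no enzyme background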)). Details: coupled enzyme assay; at 10 µM, stronger effect = higher value.
Pantothenate synthetase (Mycobacterium tuberculosis (strain ATCC 25618 / H37Rv)), sequence (P9WIL5 whole entry, looked up): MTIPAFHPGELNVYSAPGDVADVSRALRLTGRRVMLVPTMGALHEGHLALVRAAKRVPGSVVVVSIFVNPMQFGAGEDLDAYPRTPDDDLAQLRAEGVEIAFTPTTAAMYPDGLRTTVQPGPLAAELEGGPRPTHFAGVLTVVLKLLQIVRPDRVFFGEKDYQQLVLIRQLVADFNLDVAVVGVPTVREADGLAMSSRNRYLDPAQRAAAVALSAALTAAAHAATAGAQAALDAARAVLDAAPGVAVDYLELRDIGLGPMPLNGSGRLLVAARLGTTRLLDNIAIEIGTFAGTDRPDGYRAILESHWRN

`O=S1(=O)C=C(Sc2nnc(-c3ccccc3)o2)c2ccccc21` was tested. Which inhibition did it give?
Its inhibition is 3% (inactive).

`COc1ccc(N2CCN(C(c3cccc(OC)c3OC)c3nnnn3C3CCCC3)CC2)cc1` (stereo not given) was tested. Which inhibition did it give?
Its inhibition is 0% (inactive).

How did the inhibition turn out when `COc1ccc(-n2ncc3c(NCCCN4CCOCC4)ncnc32)cc1` was run?
The inhibition was 6% (inactive).

Which inhibition does the source give for `Cc1cc(NC(=O)c2cccc(S(=O)(=O)N3CC(c4ccccc4)CC3=O)c2)no1` (stereo not given) here?
Its inhibition is 2% (inactive).

For `COc1cc(C(=O)N2CCC(NC(=O)C(Cc3ccc(C)cc3)NC(C)=O)CC2)cc(OC)c1OC` (stereo not given), which inhibition is on record?
The inhibition was 3% (inactive).

`CC(C)(C)NCC(O)COc1cccc2c1C[C@H](O)[C@H](O)C2` (stereo not given in full) was tested. Which inhibition did it give?
The inhibition was 0% (inactive).

For `CCOc1ccc(C2/C(=C(/O)c3ccc(OC)cc3)C(=O)C(=O)N2c2cc(C)on2)cc1OC` (stereo not given), which inhibition is on record?
The inhibition was 0% (inactive).

For `Cc1cc(C)nc(-n2nc(C)cc2NC(=O)c2ccc(Br)o2)n1`, which inhibition is on record?
The inhibition was 0% (inactive).

Which inhibition does the source give for `CCOC(=O)C1CCCN(C(=O)c2ccc3c(=O)n(CCOC)c(=S)[nH]c3c2)C1` (stereo not given) here?
Its inhibition is 2% (inactive).

Which inhibition does the source give for `CCCn1c(SCC(=O)Nc2cc(C)on2)nc2c1c(=O)n(C)c(=O)n2C` here?
The inhibition was 0% (inactive).

How did the inhibition turn out when `Cc1cc2c(c(=O)o1)C(Cc1ccccc1)C(C#N)=C(N)O2` (stereo not given) was run?
Its inhibition is 1% (inactive).

With `CCOc1ccc2nc(SCc3ccc(C(=O)OC)o3)[nH]c2c1` as the molecule, how does the inhibition read?
The inhibition was 0% (inactive).

`C=C(C)COc1ccc(-c2n[nH]c(C)c2-c2ccccc2)c(O)c1` was tested. Which inhibition did it give?
The inhibition was 0% (inactive).

For `c1ccc2c(NC3CCCC3)nnc(NC3CCCC3)c2c1`, which inhibition is on record?
The inhibition was 0% (inactive).

For `c1ccc(CCn2nnnc2C(c2cccs2)N2CCOCC2)cc1` (stereo not given), which inhibition is on record?
Its inhibition is 1% (inactive).

How did the inhibition turn out when `O=S(=O)(NCc1ccco1)c1cccc2cccnc12` was run?
Its inhibition is 1% (inactive).

How did the inhibition turn out when `O=c1[nH]c2c(s1)C(c1ccco1)C1C3CCC(C3)C1S2` (stereo not given) was run?
The inhibition was 0% (inactive).

Which inhibition does the source give for `Cc1ccc(N(C(=O)c2ccncc2)C2C=CS(=O)(=O)C2)cc1` (stereo not given) here?
The inhibition was 5% (inactive).

Which inhibition does the source give for `CC(=O)C(Sc1ncnc2c1nnn2-c1ccc(F)cc1)C(=O)N(C)C` (stereo not given) here?
The inhibition was 0% (inactive).

How did the inhibition turn out when `CCOC(=O)N1CCN(C(=O)CSc2nnc(-c3cccc(Cl)c3)o2)CC1` was run?
The inhibition was 0% (inactive).

`COc1ccccc1-c1c(C)nn2c(N3CCC4(CC3)OCCO4)cc(C)nc12` was tested. Which inhibition did it give?
Its inhibition is 5% (inactive).

`O=C(OCc1ccc2c(c1)OCO2)c1ccc(S(=O)(=O)N2CCCCC2)cc1` was tested. Which inhibition did it give?
Its inhibition is 0% (inactive).

`COc1cccc(NC(=O)CSc2nnnn2C(C)C)c1` was tested. Which inhibition did it give?
Its inhibition is 6% (inactive).

How did the inhibition turn out when `NC(=O)c1cccc2c1C(=O)N(C1CCCCC1)C2` was run?
The inhibition was 0% (inactive).

How did the inhibition turn out when `CCOC(=O)C1=C(C)NC(C)=C(C(=O)OCC)C1C(=O)OC1CCOC1=O` (stereo not given) was run?
The inhibition was 13% (inactive).

`CCCN(CCC)C(=O)c1c(C)[nH]c(C(=O)OCC)c1C` was tested. Which inhibition did it give?
Its inhibition is 0% (inactive).

`COc1ccccc1C(=O)N1CCCC(c2nc(-c3cc(OC)c(OC)c(OC)c3)no2)C1` (stereo not given) was tested. Which inhibition did it give?
Its inhibition is 0% (inactive).

For `CCN1C(=O)OC2(CCCCC2)C1(C)O` (stereo not given), which inhibition is on record?
The inhibition was 0% (inactive).

How did the inhibition turn out when `Cn1ncc2c(Nc3ccccc3Br)ncnc21` was run?
Its inhibition is 0% (inactive).

For `Cc1ccc(SCCNS(=O)(=O)c2ccc(F)cc2)cc1`, which inhibition is on record?
The inhibition was 1% (inactive).

`CCOC(=O)CC(=O)c1cc(OC)c(OC)c(OC)c1` was tested. Which inhibition did it give?
The inhibition was 0% (inactive).

`CCC(C)(NC(=O)CNC(C)=O)C(=O)NC1CCCCC1` (stereo not given) was tested. Which inhibition did it give?
Its inhibition is 0% (inactive).

How did the inhibition turn out when `COc1cc(CN2CCSCC2)cc(OC)c1OC` was run?
Its inhibition is 0% (inactive).

Which inhibition does the source give for `COc1ccc(CN(Cc2nc3ccccc3c(=O)[nH]2)C(=O)NC2CCCCC2)cc1` here?
Its inhibition is 5% (inactive).

`O=C1COc2ccc(C(=O)NCc3ccco3)cc2N1` was tested. Which inhibition did it give?
Its inhibition is 0% (inactive).

With `Cc1nn(-c2ccc(F)cc2)c2sc(C(=O)O)cc12` as the molecule, how does the inhibition read?
The inhibition was 0% (inactive).

For `Cn1c(SCc2cccc3ccccc23)nnc1-c1ccco1`, which inhibition is on record?
Its inhibition is 0% (inactive).

For `COC(=O)c1cccc(NC(=O)NC2CCCN2S(=O)(=O)c2ccc(Cl)cc2)c1` (stereo not given), which inhibition is on record?
The inhibition was 16% (inactive).

`CC(C)(C)n1nnnc1CN1CCC(NC(=O)NC2CCCCC2)CC1` was tested. Which inhibition did it give?
Its inhibition is 0% (inactive).

With `C=CS(=O)(=O)c1ccc(Oc2ccc(S(=O)(=O)C=C)cc2)cc1` as the molecule, how does the inhibition read?
The inhibition was 10% (inactive).
